The full ranking holds about 16,000 sequences; the median of “rpm ratio (pull-down/input)” is about 0.5, and the highest 2% start at about 5.5. The list comes from a sample in which the highest values are over-represented; it also holds similar and randomly drawn sequences.
Biological target: T1, MBP-FoxP3dN (Mus musculus, UniProt Q99JB6 188-423)
T1 sequence: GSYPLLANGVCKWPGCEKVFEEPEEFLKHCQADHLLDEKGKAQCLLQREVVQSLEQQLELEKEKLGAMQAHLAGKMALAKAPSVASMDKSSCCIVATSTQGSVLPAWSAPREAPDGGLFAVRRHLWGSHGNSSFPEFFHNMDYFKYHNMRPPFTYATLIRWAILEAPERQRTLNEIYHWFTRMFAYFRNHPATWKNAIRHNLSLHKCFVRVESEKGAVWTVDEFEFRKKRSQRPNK
Assay: PD-seq (MBP pull-down with sequencing); 20 mM Tris-HCl pH 7.5, 100 mM NaCl, 1.5 mM MgCl2, 0.4 uM protein, 0.1 uM dsDNA library, 30 min, room temperature, amylose pull-down; high values mean tight binding
Conditions: protein: recombinant; tags: His6-MBP; chain copies: 2; dsDNA, one strand shown
Procedure, shortened: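 Binding is reads-per-million enrichment of pull-down over input, with replicates pooled. It comes from 30 min room-temperature incubation in Tris pH 7.5 buffer with NaCl and MgCl2 of 0.4 µM His6-MBP-tagged, N-terminally truncated mouse FoxP3 or FoxP1 fragment from E. coli with 0.1 µM Klenow-filled degenerate double-stranded DNA library, followed by amylose resin capture, three washes and Illumina sequencing of the released DNA.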

Sequence	binding signal
GATGATTGTTCTCCCAGCTGATGAATTAGACTTGTCGAGTAAACAAATTTTCCTAATCTTTCTGTTCAAGCGCCATCTAC	0.529 RPM ratio (pull-down/input)
GATGATTGTTCTCCCAGCTGATGAATTTTAAGCATCGAGTAAACAAATTTTCCTAATCTTTCTGTTCAAGCGCCATCTAC	0.881 RPM ratio (pull-down/input)
GATGATTGTTCTCCCAGCTGATGAATTTCAACGCTCGAGTAAACAAATTTTCCTAATCTTTCTGTTCAAGCGCCATCTAC	0.363 RPM ratio (pull-down/input)
GATGATTGTTCTCCCAGCTGATGAATTCGGAACGTCGAGTAAACAAATTTTCCTAATCTTTCTGTTCAAGCGCCATCTAC	0.297 RPM ratio (pull-down/input)
GATGATTGTTCTCCCAGCTGATGAATTGGGTGGTTCGAGTAAACAAATTTTCCTAATCTTTCTGTTCAAGCGCCATCTAC	0.736 RPM ratio (pull-down/input)
GATGATTGTTCTCCCAGCTGATGAATTGTCTTACTCGAGTAAACAAATTTTCCTAATCTTTCTGTTCAAGCGCCATCTAC	0.469 RPM ratio (pull-down/input)
GATGATTGTTCTCCCAGCTGATGAATTCAATTTGTCGAGTAAACAAATTTTCCTAATCTTTCTGTTCAAGCGCCATCTAC	2.23 RPM ratio (pull-down/input)
GATGATTGTTCTCCCAGCTGATGAATTATTGCATTCGAGTAAACAAATTTTCCTAATCTTTCTGTTCAAGCGCCATCTAC	7.31 RPM ratio (pull-down/input)
GATGATTGTTCTCCCAGCTGATGAATTCCCCGCATCGAGTAAACAAATTTTCCTAATCTTTCTGTTCAAGCGCCATCTAC	0.735 RPM ratio (pull-down/input)
GATGATTGTTCTCCCAGCTGATGAATTGTGCCTGTCGAGTAAACAAATTTTCCTAATCTTTCTGTTCAAGCGCCATCTAC	6.42 RPM ratio (pull-down/input)
GATGATTGTTCTCCCAGCTGATGAATTTGGGTGTTCGAGTAAACAAATTTTCCTAATCTTTCTGTTCAAGCGCCATCTAC	1.11 RPM ratio (pull-down/input)
GATGATTGTTCTCCCAGCTGATGAATTTTGTATATCGAGTAAACAAATTTTCCTAATCTTTCTGTTCAAGCGCCATCTAC	7.43 RPM ratio (pull-down/input)
GATGATTGTTCTCCCAGCTGATGAATTTGCTGTCTCGAGTAAACAAATTTTCCTAATCTTTCTGTTCAAGCGCCATCTAC	6.16 RPM ratio (pull-down/input)
GATGATTGTTCTCCCAGCTGATGAATTGTAATACTCGAGTAAACAAATTTTCCTAATCTTTCTGTTCAAGCGCCATCTAC	0.756 RPM ratio (pull-down/input)
GATGATTGTTCTCCCAGCTGATGAATTAACAAATTCGAGTAAACAAATTTTCCTAATCTTTCTGTTCAAGCGCCATCTAC	0.494 RPM ratio (pull-down/input)
GATGATTGTTCTCCCAGCTGATGAATTTGTTGTTTCGAGTAAACAAATTTTCCTAATCTTTCTGTTCAAGCGCCATCTAC	7.66 RPM ratio (pull-down/input)

Sequence	binding signal
GATGATTGTTCTCCCAGCTGATGAATTTGGCGGCTCGAGTAAACAAATTTTCCTAATCTTTCTGTTCAAGCGCCATCTAC	0.668 RPM ratio (pull-down/input)
GATGATTGTTCTCCCAGCTGATGAATTCTGTTAATCGAGTAAACAAATTTTCCTAATCTTTCTGTTCAAGCGCCATCTAC	1.25 RPM ratio (pull-down/input)
GATGATTGTTCTCCCAGCTGATGAATTATGTTTGTCGAGTAAACAAATTTTCCTAATCTTTCTGTTCAAGCGCCATCTAC	7.57 RPM ratio (pull-down/input)
GATGATTGTTCTCCCAGCTGATGAATTCACTGTATCGAGTAAACAAATTTTCCTAATCTTTCTGTTCAAGCGCCATCTAC	0.627 RPM ratio (pull-down/input)
GATGATTGTTCTCCCAGCTGATGAATTAGGCTGATCGAGTAAACAAATTTTCCTAATCTTTCTGTTCAAGCGCCATCTAC	0.537 RPM ratio (pull-down/input)
GATGATTGTTCTCCCAGCTGATGAATTCCAGCTGTCGAGTAAACAAATTTTCCTAATCTTTCTGTTCAAGCGCCATCTAC	0.355 RPM ratio (pull-down/input)
GATGATTGTTCTCCCAGCTGATGAATTCTTAGTTTCGAGTAAACAAATTTTCCTAATCTTTCTGTTCAAGCGCCATCTAC	0.302 RPM ratio (pull-down/input)
GATGATTGTTCTCCCAGCTGATGAATTCTATACATCGAGTAAACAAATTTTCCTAATCTTTCTGTTCAAGCGCCATCTAC	0.559 RPM ratio (pull-down/input)
GATGATTGTTCTCCCAGCTGATGAATTTGCAGCTTCGAGTAAACAAATTTTCCTAATCTTTCTGTTCAAGCGCCATCTAC	1.22 RPM ratio (pull-down/input)
GATGATTGTTCTCCCAGCTGATGAATTATTATTGTCGAGTAAACAAATTTTCCTAATCTTTCTGTTCAAGCGCCATCTAC	2.61 RPM ratio (pull-down/input)
GATGATTGTTCTCCCAGCTGATGAATTCGCCATGTCGAGTAAACAAATTTTCCTAATCTTTCTGTTCAAGCGCCATCTAC	0.854 RPM ratio (pull-down/input)
GATGATTGTTCTCCCAGCTGATGAATTCTTTACTTCGAGTAAACAAATTTTCCTAATCTTTCTGTTCAAGCGCCATCTAC	0.373 RPM ratio (pull-down/input)
GATGATTGTTCTCCCAGCTGATGAATTTTTGCTTTCGAGTAAACAAATTTTCCTAATCTTTCTGTTCAAGCGCCATCTAC	0.978 RPM ratio (pull-down/input)
GATGATTGTTCTCCCAGCTGATGAATTATCCCACTCGAGTAAACAAATTTTCCTAATCTTTCTGTTCAAGCGCCATCTAC	0.322 RPM ratio (pull-down/input)
GATGATTGTTCTCCCAGCTGATGAATTTTATACATCGAGTAAACAAATTTTCCTAATCTTTCTGTTCAAGCGCCATCTAC	0.598 RPM ratio (pull-down/input)
GATGATTGTTCTCCCAGCTGATGAATTTTTTGAGTCGAGTAAACAAATTTTCCTAATCTTTCTGTTCAAGCGCCATCTAC	0.237 RPM ratio (pull-down/input)
